G9a inh: blocks human histone lysine methyltransferase G9a. Q96KQ7. G9a H3K9 monomethylation, AlphaScreen, 2 h. Potency, µM (series often up to 102 µM), inactives show at the highest dose activity, negative = inhibition, most hits filed as inhibitors. 8.8% of 350,000 active; note: % is set by controls: 0 for no effect and ±100 for the full control effect; nearly all actives have a fitted effect of over 75% in size
Target sequence (Q96KQ7 913-1193 limits assumed): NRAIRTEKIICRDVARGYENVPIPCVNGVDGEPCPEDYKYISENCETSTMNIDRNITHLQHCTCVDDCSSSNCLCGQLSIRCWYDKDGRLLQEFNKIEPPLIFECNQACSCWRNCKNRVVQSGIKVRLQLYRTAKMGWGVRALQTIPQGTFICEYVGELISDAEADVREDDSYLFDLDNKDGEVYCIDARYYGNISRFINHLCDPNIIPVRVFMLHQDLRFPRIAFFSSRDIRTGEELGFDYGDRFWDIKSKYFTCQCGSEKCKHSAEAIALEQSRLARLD
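AlphaScreen read-out: biotin-H3K9 peptide (500 nM) methylation by 20 nM enzyme with 20 uM SAM, 2 h at room temperature after 15 min compound preincubation; anti-monomethyl H3K9 antibody plus donor/acceptor beads, 10 min dark.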
Sfp PPTase inh: inhibitors of Bacillus subtilis Sfp phosphopantetheinyl transferase | AID 1490 | Biochemical Sfp PPTase activity, qHTS | Q9F4F7 | Potency, µM, inactives show largest response in the series, negative = inhibition, most hits filed as inhibitors | 3.5% of 310,000 active;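 note: the enzyme is Sfp with the accession as filed and its product quenches rhodamine fluorescence; 0% = enzyme reaction without inhibitor and -100% = no enzyme wells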
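Fluorescence-quenching assay: 15 nM Sfp-PPTase preincubated 15 min at room temperature with compound, then 5 uM rhodamine-CoA and 12.5 uM BHQ-2-labelled YbbR peptide added. Fluorescence (ex 525/em 598 nm) read at start and after 30 min; difference gives rate.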
VDR inhibitor: blocks the human vitamin D receptor; P11473; VDR-SRC2-3 peptide fluorescence polarization, 2 h; Potency, µM, without a hit: max response, negative = inhibition, most hits filed as inhibitors; 0.93% of 400,000 active; AID 504847; note: % is set by controls: 0 for no effect and ±100 for the full control effect
Target sequence (P11473 whole entry, looked up): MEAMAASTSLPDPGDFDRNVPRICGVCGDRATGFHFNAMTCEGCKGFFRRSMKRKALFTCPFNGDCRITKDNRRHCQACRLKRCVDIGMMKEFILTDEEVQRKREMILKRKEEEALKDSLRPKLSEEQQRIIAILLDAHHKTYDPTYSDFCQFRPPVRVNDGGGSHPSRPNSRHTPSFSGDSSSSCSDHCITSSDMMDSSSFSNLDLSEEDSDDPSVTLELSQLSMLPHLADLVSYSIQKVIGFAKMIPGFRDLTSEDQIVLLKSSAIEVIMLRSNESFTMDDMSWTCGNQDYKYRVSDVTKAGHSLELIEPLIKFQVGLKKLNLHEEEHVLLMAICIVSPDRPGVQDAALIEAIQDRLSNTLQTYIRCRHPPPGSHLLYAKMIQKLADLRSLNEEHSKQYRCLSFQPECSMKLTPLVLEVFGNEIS
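FP read-out; VDR + SRC2-3 coactivator peptide; 23 nl compound by pintool; 2 h RT incubation; reagents held at 4 deg C, protected from light.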
Glioma ERSR ind: ER stress response induction in glioma; U87-MG GRP78 promoter luciferase reporter, 16 h; Potency, µM, without a hit: top-dose activation, usual class: activators; 0.02% of 420,000 active; note: series mostly up to about 76 µM; % of control where 0% means no effect; nearly all actives have a fitted effect of over 35% in size
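Stably transfected U87-MG glioma cells carrying a GRP78-based luciferase sensor; 16 h compound incubation. Luminescence end-point read 10 min after Bright-Glo addition at room temperature.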
12-LOX inh: inhibitors of human 12S-lipoxygenase ALOX12; AID 1671190; Potency, µM (top dose mostly 108 µM), inactives show at the highest dose activity change, negative = inhibition, hits mostly inhibitors; 1.1% of 580,000 active; purified 12hLO, xylenol orange hydroperoxide absorbance; note: % is set by controls: 0 for no effect and ±100 for the full control effect
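Purified human 12hLO at 150 nM in 25 mM Hepes, 0.01% Triton X-100, pH 7.0, preincubated 15 min at room temperature with compound. Reaction started with 40 uM arachidonic acid, 30 min at room temperature. Hydroperoxide measured by Fe-xylenol orange, 573/405 nm absorbance ratio.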
Active calls of the source: *; ! = not active in a repeat; [ ] = dose if it differs, or a comment. This excerpt belongs to a sample that is enriched for hits. Calls come from the whole dose curve; as a rule, active = well fitted curve in the direction sought with a large enough effect; inconclusive = small, poorly fitted or top-dose-only effect, or another doubt; inactive = no such curve, though single readings can be large; an effect the other way counts as inactive or inconclusive. Potency is the fitted concentration of half-maximal effect.

How did COc1cccc(CCNCc2c(F)cccc2F)c1 do in these assays?
G9a inh: 7.9µM*; Sfp PPTase inh: -12%; VDR inhibitor: -10%; Glioma ERSR ind: 5%; 12-LOX inh: -26%

How did FC(F)(F)c1ccc(CNCCc2ccc3c(c2)OCO3)cc1 do in these assays?
G9a inh: 22µM*; Sfp PPTase inh: 79µM*; VDR inhibitor: -11%; Glioma ERSR ind: 1%; 12-LOX inh: 1.8µM*

What do the screens show for `Cn1nc(C2CCCCC2)cc1[C@H]1CN2CC[C@H]1C[C@@H]2CN`?
12-LOX inh: 50%[176 µM]

How did COc1ccc(Cn2c(N)c(C(=O)NCc3ccco3)c3nc4ccccc4nc32)cc1 do in these assays?
G9a inh: 11%; Sfp PPTase inh: 45µM*; VDR inhibitor: -12%; Glioma ERSR ind: -8%; 12-LOX inh: 0%

How did CC(C)CN1Cc2ccccc2-n2ccnc2C12CCN(C(=O)c1cccc(F)c1)CC2 do in these assays?
12-LOX inh: 5%

What do the screens show for `COc1cc(/C=C/C(=O)c2c(O)n(CCc3ccccc3)c(=O)[nH]c2=O)ccc1O`?
G9a inh: 45µM*; Sfp PPTase inh: -18%; VDR inhibitor: 45µM*; Glioma ERSR ind: 8%; 12-LOX inh: -29%

What do the screens show for `O=C(O)Cc1cccnc1C(=O)O`?
G9a inh: inconclusive; Sfp PPTase inh: 16µM*; VDR inhibitor: -4%; Glioma ERSR ind: -6%; 12-LOX inh: 5%

How did N[C@@H](CCP(=O)(O)O)C(=O)O do in these assays?
Sfp PPTase inh: -16%; Glioma ERSR ind: 2%; 12-LOX inh: inconclusive

How did CN1CCN(C)c2cc(Nc3ccncc3)ncc2C1 do in these assays?
12-LOX inh: 33%[176 µM]

How did COc1cc2c(cc1OCc1ccccc1)NC(=O)C21CCN(c2ncc(F)cn2)CC1 do in these assays?
12-LOX inh: 10%[176 µM]

What do the screens show for `COc1ccc(C2NCc3ccccc3-n3cccc32)cc1` (stereo not drawn)?
G9a inh: 71µM*; Sfp PPTase inh: -6%; VDR inhibitor: -5%; Glioma ERSR ind: -5%; 12-LOX inh: 6%

Results for O=C(O)c1cc(O)c(O)c(O)c1 ?
G9a inh: 2µM*; Sfp PPTase inh: 8.9µM*!; VDR inhibitor: 50µM*!; Glioma ERSR ind: -13%; 12-LOX inh: inconclusive

How did CN1CCN(S(=O)(=O)c2ccc(C3CCCCC3)cc2)CC1 do in these assays?
G9a inh: 8.9µM*; VDR inhibitor: -18%; Glioma ERSR ind: -3%; 12-LOX inh: inconclusive

What do the screens show for `O=C(CF)NC(Nc1cccc2cccnc12)C(Cl)(Cl)Cl` (stereo not drawn)?
G9a inh: -47%; Sfp PPTase inh: 18%; VDR inhibitor: 16%; Glioma ERSR ind: -2%; 12-LOX inh: 0%

How did NC(N)=N/N=C/c1cn(-c2ccccc2)nc1-c1cccs1 do in these assays?
G9a inh: -8%; Sfp PPTase inh: 79µM*; VDR inhibitor: 8%; Glioma ERSR ind: -9%; 12-LOX inh: inconclusive

Results for CN(C)[C@@H]1CN(C(=O)Cc2ccc(Cl)cc2)C[C@H]1CO ?
12-LOX inh: 40%

How did C[N+](C)(C)c1ccccc1 do in these assays?
G9a inh: 20µM*; Sfp PPTase inh: -5%; VDR inhibitor: -21%; Glioma ERSR ind: 0%; 12-LOX inh: inconclusive

Results for O=[N+]([O-])c1ccc(F)c([N+](=O)[O-])c1 ?
G9a inh: inconclusive; Sfp PPTase inh: 15%; VDR inhibitor: -2%; Glioma ERSR ind: -5%

How did Cc1cccc2c1=NC(=O)/C(=C/c1c(O)[nH]c(=O)[nH]c1=O)C=2 do in these assays?
G9a inh: 10µM*; Sfp PPTase inh: 50µM*; VDR inhibitor: inconclusive; Glioma ERSR ind: -1%; 12-LOX inh: -28%

How did Cc1cc(C)n(-c2ccc(NN=C(C#N)C#N)cc2)n1 do in these assays?
Sfp PPTase inh: inconclusive; VDR inhibitor: 28µM*; Glioma ERSR ind: -1%; 12-LOX inh: inconclusive

How did CC(C)COc1ccc(Cc2c(O)[nH]c(=S)[nH]c2=O)cc1 do in these assays?
G9a inh: 22%[0.501 µM]; Sfp PPTase inh: inconclusive; VDR inhibitor: -23%; Glioma ERSR ind: -1%; 12-LOX inh: 8.9µM*

What do the screens show for `CCN1C2CCC1CN(C(=O)c1ccncc1)C2`?
12-LOX inh: 2%[12.5 µM]

How did CC(=O)CC(c1ccccc1[N+](=O)[O-])c1c(O)c2ccccc2oc1=O (stereo not drawn) do in these assays?
G9a inh: 50µM*; Sfp PPTase inh: 20%; VDR inhibitor: -20%; Glioma ERSR ind: 13%; 12-LOX inh: -56%

What do the screens show for `O=C1C=Cc2ccccc2C1=O`?
G9a inh: 8.9µM*; Sfp PPTase inh: 2.8µM*

Results for O=C(NC[C@H]1C[C@@H]2CCN1C[C@@H]2CN1CCN(c2ccc(F)cc2)CC1)c1ccco1 ?
12-LOX inh: 24%[176 µM]

How did COc1cc(OC)c(OC)cc1/C=C1/C(=O)NC(=O)N(Cc2ccccc2)C1=O do in these assays?
G9a inh: 50µM*; Sfp PPTase inh: -14%; VDR inhibitor: -5%; Glioma ERSR ind: -4%; 12-LOX inh: inconclusive

How did CC(Cl)C(=O)NC(C)(C)C (stereo not drawn) do in these assays?
12-LOX inh: -6%

How did Cc1ccc(S(=O)(=O)N2CN3CCN(C3)C2)cc1 do in these assays?
G9a inh: -8%[59 µM]; Sfp PPTase inh: 13%; VDR inhibitor: -13%; Glioma ERSR ind: -5%; 12-LOX inh: -3%

What do the screens show for `COCCC(=O)Nc1ccc2n(c1=O)C[C@H]1C[C@@H]2CN(CCCc2ccccc2)C1`?
12-LOX inh: 21%[176 µM]

Results for Cc1ccc(C2SCC(=O)Nc3n[nH]c(C)c32)cc1 (stereo not drawn) ?
12-LOX inh: -2%

Results for COc1ccc(-n2c(O)c(/C(C)=N/Nc3ccccc3)c(=O)[nH]c2=O)cc1 ?
G9a inh: 40µM*; Sfp PPTase inh: 0%; VDR inhibitor: 6%; Glioma ERSR ind: 2%; 12-LOX inh: inconclusive

Results for CCCCn1c(N)c(C(=O)NCc2cccs2)c2nc3ccccc3nc21 ?
G9a inh: 49%; Sfp PPTase inh: -6%; VDR inhibitor: 89µM*; Glioma ERSR ind: 2%; 12-LOX inh: 0%
